# In PubChem BioAssay AID430 (Sanford-Burnham Center for Chemical Genomics, 2006):
# The campaign covered roughly 63,000 compounds. About 1,100 (1.7%) were called active. For the sample, actives were picked, then their nearest neighbours and some compounds at random. Potency and affinity values are given separately. A number with no mark means an inactive call. No stated cut-off is given here; in the data, active means cytotoxicity above about 50%; inactive means the rest.
# Assay: HPDE-C7 pancreatic duct cell viability loss – fluorescence, HTS (AID 430);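 further: cells exposed to compound for 48 hours before viability readout; 0% = vehicle and 100% = reference cytotoxic drug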
# Settings: HPDE-C7 pancreatic duct cells viability, at 10 µM, active compounds read high
row,Compound,cytotoxicity
1,Cc1noc(C(=O)N2CCN(c3ccc(F)cc3)CC2)c1Cl,-11.2%
2,CCOC(=O)CC(=O)Nc1nc2ccccc2s1,1.7%
3,O/N=C(/Cc1ccccn1)c1ccccc1,2%
4,COc1ccc(C(=O)OCCN2C(=O)c3ccccc3C2=O)cc1,-2.8%
5,O=C(O)CCC(=O)N1CCc2cc(S(=O)(=O)NC3CCCc4ccccc43)ccc21 (configuration not stated),3.4%
6,Cc1cccc(CS(=O)(=O)Cc2ccc(C(=O)NCc3cccnc3)o2)c1,-7.1%
7,CC1=C(C(=O)Nc2ccccc2)C(c2ccncc2)C(C#N)=C(SCC(=O)NC2CC2)N1 (configuration not stated),-16.3%
8,O=C(CCc1nc2ccccc2c(=O)[nH]1)OCc1nnc(-c2ccccc2)o1,8.5%
9,CCCn1c(SCC(=O)Nc2cccc(C)n2)nnc1-c1ccco1,-2%
10,CCOC(=O)c1cn2c3c(c(F)c(F)c(F)c3c1=O)SC(N1CCCC1)=N2,62.5% (active)
11,Cc1nc(NC(=O)c2cc3c(s2)CCCCC3)sc1C(=O)N(C)C,-7%
12,Cc1cc(C)cc(OCC(=O)Nc2ccc(N3CCN(S(C)(=O)=O)CC3)cc2)c1,-17.3%
13,C=CCn1c(SCc2csc(C)n2)nc2sc3c(c2c1=O)CCCCC3,4.7%
14,Cc1ccnc(Sc2nc3c(c(=O)[nH]c(=O)n3C)n2CCCc2ccccc2)n1,-9.5%
15,O=C1CCCC2=C1C(c1cccs1)n1nc(SCc3ccccc3F)nc1N2 (configuration not stated),-11.2%
16,COc1ccc(CNC(=O)C(C#N)c2nc3ccccc3nc2N2CCCC2)cc1 (configuration not stated),-15.8%
17,COC(=O)C1=C(C)N(CC2CCCO2)C(=O)C1 (configuration not stated),6%
18,CSc1nc(SCC(=O)NCc2ccco2)c2c3c(sc2n1)CN(C)CC3,-9.6%
19,CC(=NCC1CCCO1)C1=C(O)CC(C)(C)CC1=O (configuration not stated),-12.6%
20,COc1ccc(OC)c(NC(=O)c2nnn(Cc3ccc(Br)cc3F)c2N)c1,18.8%
21,N=c1c2c(n(Cc3ccc(Cl)c(Cl)c3)c3c1CCC3)CCCC2,63.8% (active)
22,CCCCN(Cc1ccccc1)c1ncnc2nc[nH]c12,-1%
23,COC(=O)c1ccc(-c2ccco2)n1Cc1nc(-c2ccc(OC)c(OC)c2)oc1C,71.6% (active)
24,COc1ccc2nc(SCC(=O)NC(C)C)[nH]c2c1,-13.4%
25,Oc1c(CN2CCN(c3ccccn3)CC2)cc(Cl)c2cccnc12,27.5%

row,Compound,cytotoxicity
1,Cc1ccc(Nc2oc(C)nc2C#N)cc1,2.5%
2,Cc1noc(C)c1C(=O)OCC(=O)c1c[nH]c2ccccc12,4.1%
3,COc1ccccc1N1CC(O)=C(c2nc3ccccc3c(=O)[nH]2)C1=N,26.8%
4,O=C(CCCSc1nc2ccccc2s1)Nc1nccs1,-2.3%
5,COc1ccc(C2CC(c3ccccc3)Nc3nc(NC(=O)c4ccco4)nn32)cc1 (configuration not stated),-5.5%
6,O=C(Nc1nc2ccccc2n1CCOc1ccccc1)c1ccco1,-12.8%
7,Cc1c(C(=O)OCC(C)C)[nH]c2c1C(=O)CC(c1ccco1)C2 (configuration not stated),63.7% (active)
8,Cc1cc(C(=O)Nc2sc3c(c2C#N)CCCC3)no1,-1.6%
9,CCCCCCNC(=O)c1c(O)c2ccccc2[nH]c1=O,4.2%
10,CC(C)OC(=O)c1c(NC(=O)c2cccs2)sc2c1CCCC2,9.8%
11,CCOc1cc(C2c3c(n[nH]c3C)C(=O)N2c2ccc(Br)cc2)ccc1O (configuration not stated),15.4%
12,Cc1ccc(CCNC(=O)c2coc3nc4ccccc4nc23)cc1,27.6%
13,FC(F)(F)c1ccc2c(c1)nc1n2CCCC1,-20.5%
14,COc1cccc(CNC(=O)Cn2cccc2)c1,-4.3%
15,CCC(=O)N1c2ccccc2NC2=C(C(=O)CC(c3ccco3)C2)C1c1ccco1 (configuration not stated),-3.7%
16,CCOP(=O)(c1ccc(N(C)C)cc1)C(O)c1cc(OC)c(OC)c(OC)c1 (configuration not stated),5.9%
17,CC1(C)OC(=O)N(c2ccccn2)C1(C)O (configuration not stated),2.3%
18,Cc1ccc(Nc2nc(CSc3nnnn3-c3ccccc3)cc(=O)[nH]2)cc1,12%
19,COCCCN1C(=O)c2[nH]nc(-c3cc(C)cc(C)c3O)c2C1c1ccc(O)c(OC)c1 (configuration not stated),-2.5%
20,CN(C)/C=c1\sc2c(C#N)cc(C(=O)c3ccc(Br)cc3)n2c1=O,-29.6%
21,COc1ccc(S(=O)(=O)Nc2cc(C)ccc2OC)cc1C,1.8%
22,CCc1ccc(-c2nc(C(N)=O)c3[nH]c(=O)n(-c4ccccc4OC)c3n2)cc1,52.3% (active)
23,CCN(CC)c1ccc2cc(-c3nc4ccccc4[nH]3)c(=O)oc2c1,30.8%
24,Cc1ccc2c(n1)sc1c(N)ncnc12,9.8%
25,CCOC(=O)N1CCN(C(=O)c2cn(-c3ccc(C)c(C)c3)c(=O)c3ccccc23)CC1,-9.4%

row,Compound,cytotoxicity
1,COc1cc(C2CC(=O)c3cnc(N4CCN(Cc5ccccc5)CC4)nc3C2)cc(OC)c1OC (configuration not stated),46%
2,CCCN(CCO)Cc1cccc(Cl)c1,6.6%
3,CC(C)(C)Nc1cccccc1=O,-8%
4,CCC(=O)Nc1nonc1-c1nc2ccccc2n1CC(C)C,25.7%
5,CCOc1cc2[nH]c(=O)n(CCC(=O)N3CCN(c4ccccc4OC)CC3)c(=O)c2cc1OCC,-8.1%
6,CCOc1cccc(-c2nnc3sc(-c4ccco4)nn23)c1,21.5%
7,O=c1[nH]c2cc3c(cc2cc1CN(CCCO)Cc1nnnn1Cc1ccc(F)cc1)OCO3,-1.2%
8,CCOC(=O)Cc1csc(NC(=O)CCS(=O)(=O)Cc2ccccc2)n1,0%
9,COc1ccc(-c2c(C#N)c(SCc3c(C)noc3C)nc3c2C(=O)CC(C)(C)C3)cc1,-11%
10,CCCCCn1c(CN2CCN(Cc3ccccc3)CC2)nc2c1c(=O)[nH]c(=O)n2C,0%
11,COc1cc(C2C3=C(Nc4ncnn42)c2ccccc2CC3)cc(OC)c1OC (configuration not stated),73.5% (active)
12,O=C(Cn1cnnn1)Nc1ccccc1Cc1ccccc1,-2.5%
13,Cc1cc(C(=O)N2CCN(c3ncccn3)CC2)c(C)o1,2.2%
14,O=C(Oc1ccccc1C(=O)N1CCOCC1)c1ccc(Br)cc1,-14.1%
15,CCOc1ccccc1NC(=O)CN(c1cc(C)cc(C)c1)S(=O)(=O)c1c(C)noc1C,6.7%
16,CCCC(N)CCCCCC(=O)O (configuration not stated),-2.3%
17,COc1ccc2nc(NC(=O)CN(c3ccc(C)cc3)S(=O)(=O)c3c(C)nn(C)c3C)sc2c1,10.7%
18,CSCSC1=C(C#N)C(c2ccccc2Cl)C(C(C)=O)=C(C)N1 (configuration not stated),21.5%
19,CCn1cc(C(=O)NCCCN(C)c2ccccc2)c(=O)c2cc(S(=O)(=O)N(C)C)ccc21,10.5%
20,CCOc1ccc(NC(=O)c2cccc(-n3cnnn3)c2)cc1,0.4%
21,COc1ccc(N2CC(O)=C(c3nc4ccccc4s3)C2=N)c(OC)c1,20.6%
22,CCc1nnc(NC2=NCCC2)s1,-21.5%
23,COc1cc(OC)nc(NC(=O)COC(=O)C2CCCCC2)n1,8.7%
24,COc1ccc(OC)c(NC(=O)c2cc(-c3ccc(C)cc3O)n[nH]2)c1,-13.3%
25,CCc1nc2sc3c(c2c(=O)n1N)CCC3,1.2%

row,Compound,cytotoxicity
1,Cc1ccc(OCC(=O)N2CCN(C(=O)Cc3ccccc3)CC2)cc1,-0.3%
2,COC(=O)C1=CNC=C(C(=O)OC)C1c1ccc(C(=O)OC)cc1,5.1%
3,Cc1cc(N2C(=O)C(=O)/C(=C(/O)c3ccccc3)C2c2cccc(Br)c2)no1 (configuration not stated),3.2%
4,COC(=O)Cc1cc(=O)[nH]c(/N=C(/NC(=O)c2ccccc2)Nc2ccccc2C)n1,2.1%
5,CCOC(=O)N1CCN(CC(O)COc2ccccc2C(C)C)CC1 (configuration not stated),-6%
6,N#Cc1nc(-c2ccc(F)cc2)oc1NCc1ccccc1,-17.1%
7,Cc1cc(Nc2ccccc2)n(-c2nc3ccccc3[nH]2)n1,4%
8,c1ccc2c(c1)nc(N1CCOCC1)c1c3ccccc3[nH]c21,-21.6%
9,Nc1c(S(=O)(=O)c2cccs2)c2nc3ccccc3nc2n1Cc1cccs1,-1.9%
10,Cc1cc(=O)[nH]c2ccccc12,-2.8%
11,COC(=O)Cn1c2ccccc2c2nc(C)sc21,2.7%
12,COc1ccccc1CN(Cc1ccco1)S(=O)(=O)c1ccc(-n2cnnn2)c(OC)c1,19.4%
13,Cc1ccc(-c2csc3nnc(SCC(=O)Nc4nsc(-c5ccccc5)n4)n23)cc1,-4.6%
14,N#Cc1nc(Cc2ccccc2)oc1NCc1cccnc1,-12.4%
15,CCCCCCOC(=O)C(C#N)c1nc2ccccc2nc1N1CCCCC1 (configuration not stated),-47.4%
16,O=C(CSc1nnnn1C1CCCC1)N1CCN(C(=O)c2ccco2)CC1,-11.8%
17,CCNC(=O)CCC(=O)Nc1cc(Cl)ccc1C,-6.9%
18,O=C(Nc1ccc2oc(-c3ccccc3)nc2c1)c1cccnc1,18.1%
19,COc1cc(C2C(C#N)=C(N)Oc3cc(N)ccc32)cc(OC)c1OC (configuration not stated),58.5% (active)
20,CC(=O)Nc1ccc(S(=O)(=O)N2CCN(c3cccc(C)c3C)CC2)cc1,54.3% (active)
21,O=c1nc2n(c3ccccc13)Cc1ccccc1-2,-1.4%
22,Cc1nc(NCCNC(=O)c2ccco2)c2c(C)c(C)sc2n1,-13.6%
